Screening data from PubChem.
Rab9 promoter act: activates the Rab9 promoter. Huh7 Rab9 promoter-luciferase reporter, luminescence, 24 h. Potency, µM (titrated, usually from 9.22 µM), for the others: at the highest dose activation, negative = inhibition, hits mostly activators. 2.8% of 320,000 active; note: % of control where 0% means no effect; nearly all actives have a fitted effect of over 60% in size
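Rab9 promoter-driven luciferase in stably transfected Huh7 cells; 1500 cells/well rested 2 h, exposed to compound in DMSO for 24 h at 37 °C, 5% CO2. Luminescence read 10 min after adding luciferase reagent at ambient temperature.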
NPC1 promoter act: activators of NPC1 promoter. Huh7 NPC1 promoter luciferase reporter, 24 h. Potency, µM (doses to about 9.22 µM), inactives show at the highest dose activation, usual class: activators. 2.4% of 320,000 active; note: % of control where 0% means no effect; nearly all actives have a fitted effect of over 60% in size
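Readout is luciferase luminescence, reflecting NPC1 promoter activation in stably transfected Huh7 cells after 24 h compound exposure at 37 °C in reduced-serum medium with 10% FBS.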
FLuc modulator: firefly luciferase modulation, counter-screen for miR-21 project; AID 588342; purified FLuc, Km substrates, luminescence inhibition; 6.9% of 360,000 active; Potency, µM (series often up to 57.5 µM), for the others: at the top dose activity change, negative = inhibition, usual class: inhibitors;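 note: plate controls were vehicle for no effect and reference inhibitor for full effect; nearly all actives have a fitted effect of over 55% in size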
Target sequence (P08659 whole entry, looked up): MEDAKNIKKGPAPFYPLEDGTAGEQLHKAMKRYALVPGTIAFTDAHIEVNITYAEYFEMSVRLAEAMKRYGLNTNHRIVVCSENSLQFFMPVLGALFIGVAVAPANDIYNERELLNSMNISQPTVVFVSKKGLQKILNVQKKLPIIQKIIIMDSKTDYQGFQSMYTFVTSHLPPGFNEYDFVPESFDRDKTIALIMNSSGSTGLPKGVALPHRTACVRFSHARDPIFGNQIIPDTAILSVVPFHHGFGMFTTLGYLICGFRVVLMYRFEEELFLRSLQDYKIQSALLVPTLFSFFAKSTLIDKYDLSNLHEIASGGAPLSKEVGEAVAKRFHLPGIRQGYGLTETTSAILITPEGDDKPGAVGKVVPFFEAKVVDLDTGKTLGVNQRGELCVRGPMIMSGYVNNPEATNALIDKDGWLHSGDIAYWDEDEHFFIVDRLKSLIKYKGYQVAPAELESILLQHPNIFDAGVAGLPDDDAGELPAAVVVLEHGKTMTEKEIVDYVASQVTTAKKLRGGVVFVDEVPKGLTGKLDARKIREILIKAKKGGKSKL
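Purified P. pyralis luciferase (10nM final) with 10uM D-luciferin and 10uM ATP (Km levels) in 50mM Tris acetate pH 7.5, 10mM Mg acetate, 0.01% Tween-20, 0.05% BSA; qHTS 6-point titration, ~60 µM downward; luminescence read.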
Luc counter: counter-screen: inhibitors of Kinase-Glo firefly luciferase; Q27757; Kinase-Glo luciferase, ATP luminescence, 8 min; Potency, µM (highest dose often 38.3 µM), without a hit: top-dose activity change, negative = inhibition, hits mostly inhibitors; 0.28% of 200,000 active; note: % is set by controls: 0 for no effect and ±100 for the full control effect; nearly all actives have a fitted effect of over 60% in size
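Light output from Kinase-Glo luciferase with luciferin and 10 uM ATP in 50 mM imidazole pH 7.2, KCl, MgCl2, Tween 20, BSA; compound pin-delivered, 8-min ambient incubation, then luminescence read.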
ELG1 genotoxic: inducers of genotoxicity in HEK293T ELG1-luciferase cells; 1.3% of 330,000 active; Potency, µM (highest dose often 46 µM), for inactives: at the top dose activity change, positive = activation, hits mostly activators; HEK293T ELG1-luciferase reporter, luminescence, 16 h; note: % of control where 0% means no effect; nearly all actives have a fitted effect of over 60% in size
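Step 1: seed 2,000 HEK293T ELG1-luciferase cells per well. Step 2: add compound or DMSO, incubate 16 hr at 37 °C. Step 3: ONE-Glo, 30 min at room temperature, read luminescence.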
SMN2 splice up: increases expression of the SMN2 splice variant | HEK293 SMN2-luciferase splicing reporter, luminescence, 30-36 h | AID 1458 | Potency, µM (highest dose often 46.1 µM), for inactives: top-dose activity change, positive = activation, usual class: activators | 2.8% of 210,000 active; note: % of control where 0% means no effect; nearly all actives have a fitted effect of over 55% in size
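HEK293 cells carry an SMN2 minigene-luciferase reporter in which exon 7 inclusion puts luciferase in frame. Cells were seeded at 2000 cells/well, attached for 10-12 hours, then exposed to compounds for 30-36 hours at 37C before ONE-Glo luminescence.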
An asterisk follows results filed as active; ? = inconclusive; . = not tested or not shown; [ ] = dose if it differs, or a comment. Only some compounds are listed: those with a hit (about 7.4% of all), similar ones and a draw of the others. Calls come from the whole dose curve; as a rule, active = well fitted curve in the direction sought with a large enough effect; inconclusive = small, poorly fitted or top-dose-only effect, or another doubt; inactive = no such curve, though single readings can be large; an effect the other way counts as inactive or inconclusive. Potency is the fitted concentration of half-maximal effect.

SMILES | Rab9 promoter act | NPC1 promoter act | FLuc modulator | Luc counter | ELG1 genotoxic | SMN2 splice up
O=C(O)c1ccccc1NN=C1CCCCC1 | ? | ? | 11µM* | -2% | ? | .
C=CCNC(=O)COc1ccc(Br)cc1Cl | ? | ? | 17µM* | 13% | 14% | ?
COc1ccc(OC)c(CCNC(=O)c2cc3c(=O)oc4ccc(C)cc4c3s2)c1 | . | . | -2% | . | . | -1%
Cc1ccc(CN2CCSc3ccc(C(=O)Nc4ccc(C)cc4)cc32)cc1 | . | . | 21µM* | . | . | ?
Cc1cccc2c1cnn2C(=O)Nc1cc(F)ccc1F | 0.28µM* | ? | 0.67µM* | . | ? | .
COc1ccc(N2CCN(Cc3cccn3-c3nnc(N4CCN(C5CCCCC5)CC4)s3)CC2)cc1 | . | . | -5% | . | . | .
CCCc1cc(=O)[nH]c(Nc2ccc(C)c(O)c2)n1 | . | . | -8% | . | . | -10%
O=C(OCc1ccc(F)cc1)c1ccc2ccccc2n1 | 0% | 1% | 19µM* | -2% | 3% | 12%
CCc1ccc(-c2nc(CS(=O)CC(=O)NC3CC3)c(C)o2)cc1 (stereo not given) | -3% | -4% | ? | . | 2% | .
O=C(NCc1cccs1)O[C@H]1C[C@H]2CC[C@@H]1C2 | . | . | . | -4%[7.66 µM] | . | -13%[9.22 µM]
Cc1ccc(NC(=O)C2CCN(C(=O)c3cnn(-c4ccccc4)c3-n3cccc3)CC2)cc1 | . | . | -2% | . | . | -59%
Cc1ccc(CN2CCN(CC(=O)N/N=C/c3ccccc3F)CC2)cc1 | ? | 6% | 1.7µM* | . | ? | .
COCCN=c1scc(-c2ccc3c(c2)NC(=O)CO3)n1/N=C(\C)c1ccc(O)cc1 | -7% | 0% | 0% | . | -13% | .
Cn1c(=O)c2nc(SCC(=O)Nc3ccc(Cl)c(Cl)c3)n(C)c2n(C)c1=O | . | . | -1% | . | . | .
Cn1nnnc1SCc1ccc(C(=O)Nc2nccs2)cc1 | ? | 30% | 15µM* | -2% | ? | 11µM*
COc1ccc(S(=O)(=O)Nc2cccc(-c3ccc(N4CCCCCC4)nn3)c2)cc1OC | 4% | 18% | 6µM* | . | 18% | .
C/C(=N\NC(=O)c1ccccc1F)c1cccc(NC(=O)c2ccccc2)c1 | 11% | 24% | 2.7µM* | . | ? | .
CCn1nc(C(=O)OCC(=O)c2ccc(F)cc2)c2ccccc2c1=O | -2% | -1% | -20% | -1% | -5% | -7%
COc1ccc(C(C)=O)cc1COc1ccc(F)cc1 | -4% | -10% | 6% | 3% | -2% | -11%
COC(=O)Cn1cc(/C=C/c2cc[n+](C)cc2)c2ccccc21 | -7% | -3% | 4% | . | -3% | .
CCOc1ccccc1CN1C(=O)c2ccccc2C1C(=O)NC1CCCCCC1 (stereo not given) | . | . | -7% | . | . | 0%
CC(C)(C)c1ccc(-c2nc(N)nc(N)n2)cc1 | ? | ? | 2.1µM* | . | ? | .
CN(C(=O)CSc1ncnc2sc(-c3ccccc3)cc12)C1CCS(=O)(=O)C1 (stereo not given) | 9% | -1% | 17µM* | 0% | -6% | -47%
COC(=O)C(Cc1c[nH]c2ccccc12)NC(=O)c1ccc2nc[nH]c2c1 (stereo not given) | -2% | -3% | 2.4µM* | . | 3% | .
Cc1cc(/C=C(\C#N)C(=O)Nc2ccccc2)c(C)n1-c1cccnc1 | 2.8µM* | ? | 1.5µM* | 0% | 13% | 5.6µM*
SMILES | Rab9 promoter act | NPC1 promoter act | FLuc modulator | Luc counter | ELG1 genotoxic | SMN2 splice up
O=C(CSc1nnc(-c2c[nH]c3ccccc23)n1CC1CCCO1)Nc1ccc2c(c1)OCCO2 (stereo not given) | 1% | 7% | -17% | -1% | 0% | 17%
CCCNC(=O)c1ccc(COc2ccc(C(C)(C)C)cc2)o1 | 20% | 18% | ? | . | -4% | .
CCC(=O)N/C(N)=N/c1nc(C)c2cc(OC)ccc2n1 | 23% | -1% | 11µM* | 0% | 10µM* | ?
COc1ccc(-c2nnc(C3CCN(C(=O)c4ccccc4F)CC3)o2)cc1 | . | . | ? | . | . | 0%
Cc1ccccc1CN1CCN(C(=O)c2ccco2)CC1 | 14% | 16% | -17% | . | 2% | .
Cc1cccc(NC(=O)C2=C(O)c3ccccc3N(C)S2(=O)=O)c1 | 1% | 1% | 17µM* | 3% | -2% | 14%
Nc1ncccc1OCc1ccc(Cl)c(Cl)c1 | 1.4µM* | 2.8µM* | 7.6µM* | . | ? | .
N/C(=N\c1nc2ccccc2o1)NC(=O)c1ccccc1F | 2.5µM* | 1.6µM* | 8.5µM* | -2% | ? | ?
CCn1nc(C)c2c(-c3ccccc3)cc(=O)n(C(C)C(=O)NCCc3ccccc3)c21 (stereo not given) | . | . | -15% | . | . | .
CCc1ccc2oc(-c3cc(NC(=O)c4cccnc4)cc(C)c3O)nc2c1 | . | . | 0.85µM* | . | . | 12%
O=C(Nc1nc(-c2ccccn2)cs1)c1ccc([N+](=O)[O-])o1 | -31% | 1% | ? | . | 6% | .
NC(=O)c1ccc(NC(=O)CCCN2C(=O)NC3(CCCC3)C2=O)cc1 | -7% | 1% | -1% | . | 1% | .
N=C1S/C(=C\c2cn[nH]c2-c2ccc(F)cc2)C(=O)N1c1ccccc1F | 4µM* | 3.2µM* | ? | -3% | 10% | 13µM*
Cc1nc2ccc(NC(=O)c3ccc4ccccc4n3)cc2s1 | 3.5µM* | 2.8µM* | 6µM* | -15% | ? | 35µM*
Clc1ccc(-c2noc(CN3CCCCC3)n2)cc1 | . | . | . | 0%[7.66 µM] | . | -3%[9.22 µM]
CC(=O)Nc1cccc(NC(=O)CSc2nnc(NC(=O)c3ccco3)s2)c1 | 23% | -4% | 19µM* | . | 15% | .
COc1ccccc1Nc1nc(-c2ccc3c(c2)NC(=O)CO3)cs1 | 0% | -4% | ? | 3% | -5% | -95%
OC1CCN(Cc2ccc(OCc3ccccc3)cc2)CC1 | ? | 2µM* | 11µM* | . | ? | .
CC(=Nc1ccc(C)cc1C)c1sc2ccccc2c1O | 3.5µM* | ? | 0.76µM* | -3% | ? | 11µM*
Cc1ccn2cc(-c3cccc(NC(=O)c4cccs4)c3)nc2c1 | ? | 19% | 2.4µM* | -5% | -1% | ?
CCOC(=O)C1CCN(C2=NC(=O)/C(=C/c3ccccc3OC)S2)CC1 | -1% | 8% | ? | . | 0% | .
COc1cccc(/C=C/C(=O)OCC(=O)c2ccc(C)c(C)c2)c1OC | -3% | 1% | ? | . | 0% | .
O=C(NCc1ccccc1)NC(=O)c1ccccc1 | 9% | -10% | -2% | 11% | -1% | -7%
CCc1ccc(NC(=S)N2CCCC2)cc1 | ? | ? | 21µM* | . | 18µM* | .
COc1ccccc1N1CCN(S(=O)(=O)c2c(C)sc3ncn(CC(=O)Nc4ccc(C(C)C)cc4)c(=O)c23)CC1 | . | . | -6% | . | . | 0%
